Assay [1] concerns Vero E6 infected with SARS-CoV-2. Nature of the assay: morphology score (similarity to uninfected cells); higher = more like uninfected cells. The settings on record: 24 h.
The test system is the same in assay [2]. Kind of assay: SARS-CoV-2 infection rate relative to infected DMSO; higher = more infection, active = 60 or less. The conditions noted are these: 24 h.

`OC(c1ccccc1)C1CCN(CCc2ccccc2)CC1` (stereo not given) (10 µM): the morphology score in assay [1] was -0.103. For the same compound, in assay [2], the SARS-CoV-2 infection rate is 106% (inactive).
On the same counts, the results for `Cn1cccc1/C=C1\C(=O)NC(=O)c2ccccc21` (0.833333 µM) are 0.0943 and 100% (inactive).
`CC#CC(=O)N1CCC[C@H]1c1nc(-c2ccc(C(=O)Nc3ccccn3)cc2)c2c(N)nccn12` [acalabrutinib] (10 µM) showed a morphology score in assay [1] of -0.00394. Also, the SARS-CoV-2 infection rate in assay [2] is 108% (inactive).
On the same counts, the results for `CCN(CC)CCOC(=O)C(Cc1cccc2ccccc12)CC1CCCO1` (mixture of isomers) [naftidrofuryl] (10 µM) are 0.14 and 104% (inactive).
On the same counts, the results for `COC(=O)C1=C(C)NC(C)=C(C(=O)OC2CCCN(Cc3ccccc3)C2)C1c1cccc([N+](=O)[O-])c1` (stereo not given) [benidipine] (10 µM) are 0.0303 and 102% (inactive).
As for `CCNC(=O)[C@H]1O[C@@H](n2cnc3c(N)nc(NCCc4ccc(CCC(=O)O)cc4)nc32)[C@H](O)[C@@H]1O` (10 µM), the morphology score in assay [1] was -0.0155. The SARS-CoV-2 infection rate in assay [2] is 115% (inactive).
For the compound `COc1ccc(C2(CNC(=O)c3ccc(NC(=O)c4ccco4)cc3)CCOCC2)cc1` (0.833333 µM), the morphology score in assay [1] came to 0.269. The SARS-CoV-2 infection rate in assay [2] is 93% (inactive).
On the same counts, the results for `Nc1nnc(Sc2ncc([N+](=O)[O-])s2)s1` (0.833333 µM) are 0.248 and 90.5% (inactive).
On the same counts, the results for `Cc1ccccc1/N=N/c1ccc(/N=N/c2c(O)ccc3ccccc23)c(C)c1` [sudan-IV] (10 µM) are 0.126 and 92% (inactive).
On the same counts, the results for `COc1ccc(C(=O)c2ccccc2)c(O)c1` [oxybenzone] (10 µM) are 0.131 and 102% (inactive).
In the case of `CC(=O)[O-].CC(=O)[O-].N.NC1CCCCC1.[Cl-].[Cl-].[Pt+4]` [satraplatin] (0.833333 µM), in assay [1], the morphology score amounted to 0.00101. For the same compound, the SARS-CoV-2 infection rate in assay [2] was 104% (inactive).
With `O=C(O)CCc1c(C(=O)O)[nH]c2cc(Cl)cc(Cl)c12` (10 µM), the morphology score in assay [1] was -0.0263. The SARS-CoV-2 infection rate in assay [2] was 104% (inactive).
On the same counts, the results for `N#Cc1ccnc(N2C(=O)CC[C@H]2C(=O)N(c2cncc(F)c2)[C@H](C(=O)NC2CC(F)(F)C2)c2ccccc2Cl)c1` [ivosidenib] (10 µM) are 0.219 and 91.5% (inactive).
On the same counts, the results for `CCOC(=O)c1ccccc1OC(N)=O` [ethyl-2-(carbamoyloxy)benzoate] (10 µM) are -0.102 and 108% (inactive).
As for `Cc1ccc2c(c1)=C(c1ccccc1)C(C1=NN(C(=O)CCC(=O)O)C(c3ccc(Br)cc3)C1)C(=O)N=2` (stereo not given) (10 µM), in assay [1], the morphology score is -0.085. The SARS-CoV-2 infection rate in assay [2] was 104% (inactive).
In the same order, the values of `COc1ccc2ccc(=O)oc2c1CC=C(C)C` [osthol] (10 µM) are 0.243 and 107% (inactive).
On the same counts, the results for `Cn1ccnc1S` [methimazole] (10 µM) are -0.0741 and 108% (inactive).
On the same counts, the results for `COc1cc(C[C@H](C)[C@H](C)Cc2ccc3c(c2)OCO3)ccc1O` [macelignan] (10 µM) are 0.185 and 102% (inactive).
`COc1cc(/C=C2\CCC/C(=C\c3ccc(O)c(OC)c3)C2=O)ccc1O` [cyclovalone] (10 µM): in assay [1], the morphology score worked out at 0.0684. For the same compound, in assay [2], the SARS-CoV-2 infection rate is 93% (inactive).
On the same counts, the results for `CCCCCCOC(=O)CCC(=O)CN` [hexaminolevulinate] (10 µM) are 0.0924 and 102% (inactive).
On the same counts, the results for `O=C(NC(=O)c1c(F)cccc1Cl)NC1c2ccccc2-c2ccccc21` (10 µM) are 0.143 and 102% (inactive).
In turn, `COc1ccc(C(=O)c2ccccc2O)c(O)c1` [dioxybenzone] (0.833333 µM) yielded a morphology score in assay [1] of 0.165. Also, in assay [2], the SARS-CoV-2 infection rate was 88% (inactive).
On the same counts, the results for `O=C(O)[C@@H]1C[C@@H](O)CN1` [L-hydroxyproline] (10 µM) are 0.203 and 101% (inactive).
As for `COc1cc(OC)nc(O[C@H](C(=O)O)C(OC)(c2ccccc2)c2ccccc2)n1` [darusentan] (10 µM), in assay [1], the morphology score was -0.0345. For the same compound, the SARS-CoV-2 infection rate in assay [2] is 116% (inactive).
In the same order, the values of `O=C(O)CCCc1ccc(N(CCCl)CCCl)cc1` [chlorambucil] (10 µM) are 0.143 and 94% (inactive).
In the same order, the values of `CN1CCN(CCc2ccc(Cl)c(Cl)c2)CC1` (10 µM) are 0.156 and 94% (inactive).
On the same counts, the results for `CC[N+](C)(CC)CCOC(=O)C(O)(c1ccccc1)C1CCCCC1` (stereo not given) [oxyphenonium] (10 µM) are 0.00163 and 102% (inactive).
In assay [1], `CCN(CC)CCCCN1c2ccccc2Oc2ccc(Cl)cc21` (0.833333 µM) came in with a morphology score of 0.331. Moreover, the SARS-CoV-2 infection rate in assay [2] is 93% (inactive).
In the same order, the values of `COc1c(N2C[C@@H]3CCCN[C@@H]3C2)c(F)cc2c(=O)c(C(=O)O)cn(C3CC3)c12` [moxifloxacin] (10 µM) are 0.0295 and 106% (inactive).
On the same counts, the results for `Cc1cc(NC(=O)C2=C(O)c3ccccc3S(=O)(=O)N2C)no1` [isoxicam] (10 µM) are -0.111 and 108% (inactive).
In the same order, the values of `CN1CCN(C(c2ccccc2)c2ccc(Cl)cc2)CC1` (stereo not given) [chlorcyclizine] (10 µM) are 0.134 and 102% (inactive).
Consider `CC(C)C(=O)Nc1ncc(-c2cc(C(F)F)nn2-c2c(Cl)cccc2Cl)s1` (10 µM), for which the morphology score in assay [1] is -0.133. In assay [2], the SARS-CoV-2 infection rate was 108% (inactive).
In assay [1], `CSc1nc(-c2ccc(F)cc2)c(-c2ccnc(N[C@@H](C)c3ccccc3)c2)[nH]1` (10 µM) came in with a morphology score of -0.159. Also, the SARS-CoV-2 infection rate in assay [2] is 107% (inactive).
In the same order, the values of `CNC(=C[N+](=O)[O-])NCCSCc1ccc(CN(C)C)o1` [ranitidine] (10 µM) are -0.0967 and 111% (inactive).
On the same counts, the results for `CN(C)NC(=O)CCC(=O)O` [daminozide] (10 µM) are 0.0765 and 95% (inactive).
On the same counts, the results for `Cc1ccc(S(=O)(=O)NC(=O)NN2CCCCCC2)cc1` [tolazamide] (10 µM) are 0.103 and 100% (inactive).
For the compound `Cc1nc2ccc(NC(=O)Nc3ccnc4cccnc34)cc2o1` (10 µM), the morphology score in assay [1] amounted to 0.053. Moreover, the SARS-CoV-2 infection rate in assay [2] is 99.5% (inactive).
On the same counts, the results for `CC(C)(C)CC(C)(C)c1ccc(O)c(Cc2ccc(Cl)cc2Cl)c1` [clofoctol] (10 µM) are 0.121 and 94% (inactive).
On the same counts, the results for `NC(N)=Nc1nc(CSCCN/C=N/S(=O)(=O)c2ccc(Br)cc2)cs1` [ebrotidine] (10 µM) are 0.0177 and 97% (inactive).
In the same order, the values of `COc1nc(N)nc2c1ncn2[C@@H]1O[C@H](CO)[C@@H](O)[C@@H]1O` [nelarabine] (10 µM) are -0.0124 and 109% (inactive).
In assay [1], `CCOC(=O)N1c2ccc(C(F)(F)F)cc2[C@@H](N(Cc2cc(C(F)(F)F)cc(C(F)(F)F)c2)C(=O)OC)C[C@H]1CC` (10 µM) showed a morphology score of 0.259. Further, in assay [2], the SARS-CoV-2 infection rate was 93% (inactive).
On the same counts, the results for `CCCOC(=O)c1ccccc1` [propyl-benzoate] (10 µM) are 0.105 and 90% (inactive).
In the same order, the values of `O=c1oc(-c2ccc(C(F)(F)F)cc2)nn1Cc1cc(Cl)ccc1O` (10 µM) are 0.593 and 39.5% (active).
In the same order, the values of `O=c1[nH]c(=O)n([C@H]2C[C@H](O)[C@@H](CO)O2)cc1Br` [broxuridine] (0.833333 µM) are 0.0347 and 108% (inactive).
For the compound `C/C(=N\NC(=N)N)c1cc(NC(=O)CCCCCCCCC(=O)Nc2cc(/C(C)=N/NC(=N)N)cc(/C(C)=N/NC(=N)N)c2)cc(/C(C)=N/NC(=N)N)c1` [semapimod] (0.833333 µM), in assay [1], the morphology score was -0.352. Besides, the SARS-CoV-2 infection rate in assay [2] was 115% (inactive).
In assay [1], `C=CC(=O)Nc1cccc(C)c1Nc1ncc2cc(-c3c(Cl)c(OC)cc(OC)c3Cl)ccc2n1` (10 µM) showed a morphology score of 0.567. In addition, the SARS-CoV-2 infection rate in assay [2] is 67% (inactive).
In the same order, the values of `CC(=O)N1CC[N+](C)(C)CC1` [4-acetyl-1,1-dimethylpiperazinium] (10 µM) are 0.103 and 88.5% (inactive).
On the same counts, the results for `C[C@@H](O)[C@H]1C(=O)N2C(C(=O)O)=C(S[C@@H]3CN[C@H](C(=O)Nc4cccc(C(=O)O)c4)C3)[C@H](C)[C@H]12` [ertapenem] (10 µM) are 0.126 and 106% (inactive).
On the same counts, the results for `Cc1ccc(-c2nn(C(C)(C)CNC(=O)c3ncccc3C)c3ncnc(N)c23)cc1` [WEHI-345-analog] (0.833333 µM) are -0.0639 and 122% (inactive).
With `CCC1(c2c[nH]cn2)Cc2ccccc2C1` [atipamezole] (10 µM), the morphology score in assay [1] is -0.114. For the same compound, the SARS-CoV-2 infection rate in assay [2] is 112% (inactive).
In the same order, the values of `O=C([O-])C(O)[C@H](O)[C@@H](O)[C@H](O)[C@H](O)CO.O=C([O-])C(O)[C@H](O)[C@@H](O)[C@H](O)[C@H](O)CO.[Ca+2]` (stereo not given in full) [calcium-gluceptate] (10 µM) are -0.0282 and 114% (inactive).
In the same order, the values of `COc1ccc(OC)c([C@@H](O)CNC(=O)CN)c1` [midodrine] (10 µM) are -0.0583 and 108% (inactive).
As to `O=C(c1ccc(F)c(F)c1Nc1ccc(I)cc1F)N1CC(O)([C@@H]2CCCCN2)C1` [cobimetinib] (0.833333 µM), the morphology score in assay [1] was -0.272. For the same compound, the SARS-CoV-2 infection rate in assay [2] was 116% (inactive).
On the same counts, the results for `CC(=O)OCC1=C(C(=O)O)N2C(=O)[C@@H](NC(=O)Cc3cccs3)[C@H]2SC1` [cephalothin] (10 µM) are -0.0126 and 102% (inactive).
In assay [1], `CC(C)NC[C@@H](O)COc1ccccc1-n1cccc1` (racemic) [isamoltane] (10 µM) came in with a morphology score of -0.204. In addition, the SARS-CoV-2 infection rate in assay [2] was 114% (inactive).
`CCC(C)CCCC(=O)N[C@@H](CCN)C(=O)N[C@H](C(=O)N[C@@H](CCN)C(=O)N[C@H]1CCNC(=O)[C@H]([C@@H](C)O)NC(=O)[C@H](CCN)NC(=O)[C@H](CCN)NC(=O)[C@H](CC(C)C)NC(=O)[C@@H](CC(C)C)NC(=O)[C@H](CCN)NC1=O)[C@@H](C)O` (stereo not given in full) [colistin] (10 µM) had a morphology score in assay [1] of 0.134. Besides, in assay [2], the SARS-CoV-2 infection rate was 96.2% (inactive).
In the same order, the values of `CC(C)(C)NCC(O)c1cc(O)cc(O)c1` (stereo not given) (10 µM) are 0.0272 and 113% (inactive).
On to `CCCCCOc1ccc(-c2ccc(-c3ccc(C(=O)N[C@H]4C[C@@H](O)[C@@H](O)NC(=O)[C@@H]5[C@@H](O)[C@@H](C)CN5C(=O)[C@H]([C@@H](C)O)NC(=O)[C@H]([C@H](O)[C@@H](O)c5ccc(O)cc5)NC(=O)[C@@H]5C[C@@H](O)CN5C(=O)[C@H]([C@@H](C)O)NC4=O)cc3)cc2)cc1` [anidulafungin] (10 µM), for which the morphology score in assay [1] was -0.164. In addition, the SARS-CoV-2 infection rate in assay [2] is 110% (inactive).
In the same order, the values of `COC(=O)c1ccc(O)cc1` [methylparaben] (10 µM) are -0.112 and 114% (inactive).
In the case of `C[C@H](Oc1cc(-c2cnn(C3CCNCC3)c2)cnc1N)c1c(Cl)ccc(F)c1Cl` [crizotinib-(S)] (0.833333 µM), the morphology score in assay [1] turned out to be 0.602. In assay [2], the SARS-CoV-2 infection rate was 99% (inactive).
